# Assay results reported in the supplement of paper PMC6555819.
# How the values were obtained:
# Assay in all cases: PBM binding z-score (relative to random genomic background probes); higher = stronger binding; sequences stand for … in GC…GCGATTGACAGCGTAGAATGAAGG
# [1] = test system: FXR:RXRa (NR concentration 270 nM, RXRa partner concentration 90 nM)
# How it was run: (§1)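 Regression normalization was applied to scanned fluorescence from custom Agilent 4×180K protein-binding microarrays. Before scanning, arrays were incubated 1 h with ligand-free nuclear receptor dimers, and binding was detected with antibodies against each partner (one per run). Binding z-scores use the random background probes as reference.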
# [2] = test system: LXRa:RXRa (NR concentration 270 nM, RXRa partner concentration 90 nM)
# How it was run: as §1
# [3] = test system: LXRa homodimer (NR concentration 270 nM)
# How it was run: as §1
# [4] = test system: LXRb:RXRa (NR concentration 270 nM, RXRa partner concentration 90 nM)
# How it was run: as §1
# [5] = test system: LXRb homodimer (NR concentration 270 nM)
# How it was run: as §1
# [6] = test system: PPARa:RXRa (NR concentration 270 nM, RXRa partner concentration 90 nM)
# How it was run: as §1
# [7] = test system: PPARg:RXRa (NR concentration 180 nM, RXRa partner concentration 90 nM)
# How it was run: as §1
# [8] = test system: PPARg:RXRa 270nM:90nM, anti-RXR (NR concentration 270 nM, RXRa partner concentration 90 nM)
# How it was run: as §1
# [9] = test system: PPARg:RXRa 30nM:10nM, anti-RXR (NR concentration 30 nM, RXRa partner concentration 10 nM)
# How it was run: as §1
# [10] = test system: PPARg:RXRa 90nM:30nM, anti-RXR (NR concentration 90 nM, RXRa partner concentration 30 nM)
# How it was run: as §1
# [11] = test system: PPARg:RXRa DBDmut IVT, anti-RXR (DBD mutation: RXRa K156A/R161A, NR concentration 270 nM, RXRa partner concentration 90 nM)
# How it was run: as §1
# [12] = test system: PPARg:RXRa IVT, anti-PPARg (NR concentration 270 nM, RXRa partner concentration 90 nM)
# How it was run: as §1
# [13] = test system: PPARg DBDmut:RXRa IVT, anti-PPARg (DBD mutation: PPARg1 K132A/R137A, NR concentration 270 nM, RXRa partner concentration 90 nM)
# How it was run: as §1
# [14] = test system: PPARg DBDmut IVT, anti-PPARg (DBD mutation: PPARg1 K132A/R137A, NR concentration 270 nM)
# How it was run: as §1
# [15] = test system: PPARg homodimer (NR concentration 180 nM)
# How it was run: as §1
# [16] = test system: PXR:RXRa (NR concentration 270 nM, RXRa partner concentration 90 nM)
# How it was run: as §1
# [17] = test system: PXR homodimer (NR concentration 270 nM)
# How it was run: as §1
# [18] = test system: RARa:RXR (NR concentration 270 nM, RXRa partner concentration 90 nM)
# How it was run: as §1
# [19] = test system: RARa homodimer (NR concentration 270 nM)
# How it was run: as §1
# [20] = test system: RARb:RXRa (NR concentration 270 nM, RXRa partner concentration 90 nM)
# How it was run: as §1
Sequence,PBM binding z-score [1],PBM binding z-score [2],PBM binding z-score [3],PBM binding z-score [4],PBM binding z-score [5],PBM binding z-score [6],PBM binding z-score [7],PBM binding z-score [8],PBM binding z-score [9],PBM binding z-score [10],PBM binding z-score [11],PBM binding z-score [12],PBM binding z-score [13],PBM binding z-score [14],PBM binding z-score [15],PBM binding z-score [16],PBM binding z-score [17],PBM binding z-score [18],PBM binding z-score [19],PBM binding z-score [20]
ATCGAAAGGTCGAAGGTGAGTATGCCCACCCGAA,4.46,3.31,0.253,2.87,0.664,4.64,4.16,5.05,2.9,3.81,0.0846,2.48,0.798,0.662,1.31,3.12,-0.415,4.46,-0.229,3.83
AATACAGGGTCACTAGGCCAGAGAAGGTACGAAT,5.79,5.03,1.01,3.99,0.795,5.85,7.78,6.43,3.11,5.35,4.07,5.68,1.28,1.34,1.96,3.02,0.776,3.74,0.823,4.2
ATATGTAGGTTACATCCGGGACATTCAGGCTATG,0.396,2.2,0.343,1.11,0.574,3.44,5.41,4.47,1.95,3.37,7.57,7.46,4.54,2.06,1.33,0.599,0.5,0.964,0.969,1.08
CAAACTAGGTCGCGAAAGGTCAAAGTCGAATGAC,6.26,6.45,5.69,5.96,1.92,6.03,7.96,6.66,4.55,6.34,6.96,7.13,1.26,1.98,3.65,6.52,2.13,6.77,2.38,5.01
ACTATTAGTTGATACGAGGGCAACCGATAGGTTG,0.829,0.48,0.407,0.266,0.576,0.327,0.752,0.283,0.308,0.272,0.641,1.17,1.01,1.4,0.764,1.34,0.799,0.922,0.828,1.28
CAAACTAGGTCACGAAACGTCAAAGTCGAATGAC,4.62,3.49,0.329,2.55,0.542,5.24,9.06,7.26,5.44,7.36,8.38,9.02,2.1,1.7,2,1.76,0.0967,2.91,0.992,4.36
CCCACTGGGCCAAAAAGGTCATTGATGCCGATAA,3.49,4.24,3.22,4.01,0.236,4.45,3.06,4.19,1.38,3.23,2.99,4.17,-1.05,-0.939,3.72,4.91,4.6,5.4,1.88,4.02
AGAATGAGGTTAAGATCAAGGAAACAGAATACAT,1.93,1.78,0.0429,1.71,-0.221,3.67,2.49,2.3,0.939,1.76,2.65,2.43,1.67,0.683,0.598,1.13,0.0373,1.75,0.928,1.88
TCATATAGGTAATACAGGTGTAAGTCGGCATCTA,1.11,1.19,0.352,0.876,0.401,1.28,1.06,2.23,3.93,3,3.63,2.43,1.94,1.17,1,0.767,0.343,0.844,1.25,0.255
AGAATGAGGTTAAAATCAGGGAAACAGAATACAT,2.65,2.59,0.234,2.08,0.345,3.69,2.3,2.46,0.879,1.7,2.34,2.5,0.82,1.18,0.858,1.17,0.655,1.9,0.961,1.59
GCTCGGAGGACAAGGCCAGAGCTTTGTCCGTAGA,-0.721,-1.04,-0.948,-1.4,-1.59,-1.69,-1.44,-1.18,-1.47,-1.57,-1.3,-0.505,-1.72,-1.33,-1.33,-1.03,-0.879,-0.936,-1.54,0.806
ACAGACAGGTGATGAAGGTAACTCGGGCTATCAT,-0.17,0.107,-0.351,-0.291,-0.168,0.0611,0.471,-0.0859,-0.0607,-0.242,0.382,0.0218,-0.282,-0.148,0.503,-0.0935,0.344,0.209,0.291,0.263
CAAACTAGGTCACCGCAAGGTCAAAGTCCGCATG,6.27,5.91,5.31,5.42,1.37,6.06,9.19,7.84,5.73,7.81,8.65,8.87,6.76,3.92,8.41,6.08,2.22,6.85,2.14,5
TCATACAGGTGAAGGTAACTCAGGTACGCAGTCG,1.02,2.17,0.186,1.18,0.221,1.68,1.3,2.39,3.72,3.04,3.17,2.45,0.347,1.84,1.14,0.814,0.508,1.31,0.817,1.26
